High-throughput results (PubChem BioAssay)
Shown are actives, neighbours in structure and some others; about 3% of the full set was active somewhere.
A1 inh: inhibitors of the anti-apoptotic protein A1, read as caspase activation; actives 0.066% (n = 330,000); MEF A1-2A-BIM cells, Caspase-Glo 3/7 luminescence, 3 h; percent of clofoctol response, vehicle zero; caspase activation, % (test concentration not listed);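 active = over half of replicate activation scores above 10%, or exactly half above 10 with the replicate mean above 10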
SUMO Mot1 rescue: SUMOylation pathway inhibition by Mot1-301 growth rescue | S. cerevisiae Mot1-301 growth rescue, ATP luminescence, 38.5C; percent above DMSO median, 100 means doubled | growth rescue, % at 18.8 µM | actives 1% (n = 320,000) | AID 2716;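 active = every valid replicate shows activation above 250% relative to neutral control wells; inactive = the rest, any valid replicate at or below 250%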;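 note: OY570 slx delta 5 strain wells were the positive control but not used for scaling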
NALP1 inh: blocks the NALP1 inflammasome reconstituted in yeast. actives 0.61% (n = 280,000). inhibition, % at 10 µM. S. cerevisiae NALP1/ASC/caspase-1 growth, X-gal OD620, 72 h; in the data active = inhibition mostly above about 24%, no sharp cut-off; inactive = mostly below about 32%
NLRP3 yeast inh: inhibitors of NALP3 inflammasome in yeast | Yeast reconstituted NLRP3/ASC/caspase-1, beta-gal luminescence, 24 h | inhibition, % at 10 µM | actives 0.39% (n = 330,000) | AID 2825;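 active = inhibition of 50% or more; inactive = inhibition below 50%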;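 note: plate controls were induced DMSO wells for no effect and uninduced yeast grown without galactose for full effect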
CHT PAM: allosteric activators of human choline transporter CHT. actives 0.49% (n = 310,000). Q9GZV3. B-score at 10 µM. CHT-expressing cells, membrane potential dye, choline EC20; hits give high values; LV-AA mutant CHT in HEK293 cells. AID 488977;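 active = initial fluorescence not abnormally high and integrated response B-score, plate-corrected, over 3 SD above library mean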
Target sequence (Q9GZV3 whole entry, looked up): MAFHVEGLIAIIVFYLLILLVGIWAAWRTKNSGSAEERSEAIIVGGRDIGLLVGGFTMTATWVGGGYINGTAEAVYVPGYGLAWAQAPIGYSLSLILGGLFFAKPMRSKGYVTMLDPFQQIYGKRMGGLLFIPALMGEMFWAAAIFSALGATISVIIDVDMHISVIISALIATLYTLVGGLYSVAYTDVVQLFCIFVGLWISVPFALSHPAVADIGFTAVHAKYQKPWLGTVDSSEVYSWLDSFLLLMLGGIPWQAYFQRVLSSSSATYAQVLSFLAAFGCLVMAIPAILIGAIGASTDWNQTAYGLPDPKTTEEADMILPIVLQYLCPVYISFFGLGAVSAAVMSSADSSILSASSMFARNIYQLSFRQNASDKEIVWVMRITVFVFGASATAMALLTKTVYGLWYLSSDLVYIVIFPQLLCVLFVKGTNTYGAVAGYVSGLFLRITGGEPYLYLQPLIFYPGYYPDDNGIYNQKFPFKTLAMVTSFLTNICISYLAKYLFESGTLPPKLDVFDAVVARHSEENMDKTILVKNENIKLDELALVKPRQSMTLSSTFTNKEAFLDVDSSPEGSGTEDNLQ
CHT block: inhibitors of human choline transporter CHT; B-score at 10 µM; Q9GZV3; CHT-expressing cells, membrane potential dye, choline response; hits give low values; actives 0.86% (n = 310,000);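 active = B-score over 3 SD under the library average, and starting fluorescence ratio not unusually high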;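 note: choline stimulus applied at its EC90 after an EC20 pre-addition; B-score computed on integrated fluorescence ratio after choline addition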
CHT block conf: human CHT inhibition, confirmatory screen; shares compounds with CHT block; CHT-expressing cells, choline membrane potential dye; LV-to-AA substituted CHT, HEK293 cells; CHT activity remaining % of control (hits give low values), % at 10 µM; actives 70% (n = 2,400); AID 493221;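 active = choline transporter activity left, mean of duplicates at 10 µM, below buffer-only control mean minus 3 SD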;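 note: depolarization triggered by choline at its EC90 following an EC20 pre-addition; 0% = hemicholinium-3 full block and 100% = buffer-only control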
HEK293 CHT ctr: activity in parental HEK293 cells lacking CHT; shares compounds with CHT block; membrane potential dye, choline response; active = decrease or increase beyond buffer ±3SD; membrane potential ratio readout (active if shifted either direction beyond buffer ±3SD; no single direction) at 10 µM; actives 4% (n = 2,400);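 note: parental cells lack the transporter so any hit is non-specific; ratio is peak minus trough fluorescence over baseline after EC90 choline challenge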
CHT activ conf: human CHT activation, confirmatory screen. activation, % at 10 µM. CHT-expressing cells, membrane potential dye fluorescence (FDSS); % of choline EC20–EC90 response window; HEK293 expressing CHT LV-AA mutant; choline added at its EC20. actives 91% (n = 2,500). shares compounds with CHT PAM;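 active = primary screen active, with duplicate mean activation above negative control mean plus 3 SD, cut at about 11% in these data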
HEK293 MP dye: counter-screen for CHT activators: effect in parental HEK293 cells. membrane potential dye fluorescence (FDSS); measured after EC20 choline addition. AID 623908. ratio readout change at 10 µM, hits read low. shares compounds with CHT PAM. actives 62% (n = 2,500);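 active = duplicate-averaged ratio beyond 3 SD from buffer wells, up or down, though filed actives are nearly all decreases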
An asterisk follows results filed as active; i = inactive; u = inconclusive; x = no result given.

SMILES	A1 inh	SUMO Mot1 rescue	NALP1 inh	NLRP3 yeast inh	CHT PAM	CHT block	others
COc1ccc(Cl)cc1C(=O)Nc1ccc(NC(C)=O)cc1	-1	13	30	8	i	i
Clc1ccc(Cc2ccccn2)cc1	x	x	x	9	x	x
Cc1cccc(OCc2n(CC(=O)OC3CC(C)CCC3C(C)C)c3ccccc3[n+]2C)c1 (configuration not stated)	1	-26	12	18	9.3*	i	CHT activ conf=41*;HEK293 MP dye=i
Oc1ccccc1CNc1cccc2cccnc12	-1	-13	-1	14	i	i
COc1ccc(C(=O)CSc2nnc(-c3ccc(C)cc3)o2)cc1	1	393	26	33	i	i
CCN1c2ccccc2-c2nc3ccccc3n2C1c1ccco1 (configuration not stated)	0	316	20	2	i	i
CN1CCN(CC(O)Cn2c3ccccc3c3ccccc32)CC1 (configuration not stated)	0	-7	32	1	i	i
CN(Cc1cccnc1)C(=O)c1cc(COc2ccc3c(c2)CCCC3)on1	-4	12	9	42	i	i	CHT activ conf=2;HEK293 MP dye=i
Cc1cc(C)nc(N2CCC(C(=O)NCc3ccco3)CC2)n1	-1	0	30	8	i	i
COc1ccc(/C=C/C(=O)NC2CCCCCCC2)cc1S(=O)(=O)N1CCOCC1	0	-1	32	15	i	-7.6*	CHT block conf=20%*;HEK293 CHT ctr=i
CC1CC(C)CN(C(=O)COc2ccc([N+](=O)[O-])cc2Cl)C1 (configuration not stated)	0	-27	3	-14	i	-6.1*	CHT block conf=i;HEK293 CHT ctr=i
COC(=O)c1nc(-c2ccccc2)nc(-c2ccccc2)c1C(=O)OC	1	12	x	2	i	i
Cc1cc(OCC(=O)N(C)C)c2c(-c3ccccc3)cc(=O)oc2c1	0	203	-12	-6	i	i
COc1ccccc1/C=C/C(=O)NCC(=O)N/N=C/c1ccc(C)o1	1	-15	11	6	i	i
CCCn1c(N2CCN(Cc3cccc(C)c3)CC2)nc2c1c(=O)[nH]c(=O)n2C	0	21	2	19	i	i	CHT activ conf=12*;HEK293 MP dye=-28*
CCC(C)(C)C1CCc2nc3ccccc3c(C(=O)OC(C)C(=O)Nc3c(C)n(C)n(-c4ccccc4)c3=O)c2C1 (configuration not stated)	1	11	23	0	11*	i	CHT activ conf=32*;HEK293 MP dye=i
CC(C)c1ccc(S(=O)(=O)/N=C2\C=C(NS(=O)(=O)c3ccccc3)C(=O)c3ccccc32)cc1	0	-26	28	x	i	-10*	CHT block conf=39%*;HEK293 CHT ctr=i
Oc1ccc(-c2nc(-c3ccc(O)c(O)c3)cs2)cc1	0	70	10	10	i	-5*	CHT block conf=68%*;HEK293 CHT ctr=i
COc1ccc(C)cc1S(=O)(=O)NCCN1CCOCC1	0	-8	1	7	i	i
NC(=O)Cn1cc(/C=N/NC(=O)c2ccc(Cn3cc(Cl)cn3)o2)c(-c2ccccc2)n1	2	13	0	19	i	i
Cc1ccc(O)c(NC(=O)c2cc([N+](=O)[O-])ccc2Cl)c1	0	3	3	21	i	i
CC(C(=O)NC1CCCCCC1)N(c1ccccc1)S(C)(=O)=O (configuration not stated)	u	-18	-11	-2	i	-12*	CHT block conf=i;HEK293 CHT ctr=i
